Results published in PubChem BioAssay AID1159580 (chemical genetic matrix, 2015).
Among all 5,500 compounds or so, about 2,000 (36%) were called active. Another 18% or so got no clear call; they are omitted. Cut-off read from the data, not from the text of the source: active = normalized growth mostly below about 0.91 (no sharp cut-off); inconclusive = no clear call, values can overlap the other calls; inactive = mostly above about 0.92. The list shows a part of the results.

Experiment: chemical genetic growth profiling, strain panel (AID 1159580);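 note: tested at 20 µM; growth read once vehicle control cultures reached saturation at 30 °C; 1 = growth at the plate median or of vehicle wells; lower values mean less growth of the strain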
Details: S. cerevisiae deletion strains, growth OD
[1] = locus YAL040C, strain CLN3, active compounds read low
[2] = locus YCL061C, strain MRC1 (second series), active compounds read low
[3] = locus YDR363W, strain ESC2, active compounds read low
[4] = locus YER002W, strain NOP16, active compounds read low
[5] = locus YNL175C, strain NOP13, active compounds read low
[6] = locus YNL197C, strain WHI3, active compounds read low
[7] = locus YNL224C, strain SQS1, active compounds read low
[8] = locus YOR083W, strain WHI5 (second series), active compounds read low
[9] = locus YPL055C, strain LGE1, active compounds read low
[10] = locus YPL241C, strain CIN2, active compounds read low
[11] = locus YMR307W, strain GAS1, active compounds read low

Measured: normalized growth

N#Cc1c(-c2ccccc2)no[n+]1[O-]
active: [1] 0.674 | [4] 0.85 | locus YNL153C, strain GIM3, active compounds read low 0.515 | [5] 0.774 | [8] 0.253
inactive: locus YAL013W, strain DEP1, active compounds read low 0.942 | [2] 0.995 | [3] 1 | [6] 0.902 | [7] 0.926 | [9] 0.953 | [10] 1

Cc1ccc(O)c(N=Nc2ccccc2)n1
inactive: [1] 0.96 | [3] 0.896 | [4] 1.03 | [11] 0.984 | [5] 0.985 | [6] 0.977 | [7] 0.993
active: [2] 0.934 | locus YJR075W, strain HOC1, active compounds read low 0.855 | [8] 0.738 | [9] 0.425

NC1CCN(c2cccc(Cl)n2)CC1
inactive: [1] 1.01 | [2] 1 | locus YDR150W, strain NUM1, active compounds read low 1.01 | [3] 1.01 | [4] 0.991 | locus YGR078C, strain PAC10, active compounds read low 1.01 | [11] 1.02 | locus YNL128W, strain TEP1, active compounds read low 1.01 | [5] 0.991 | [6] 1 | [7] 1.01 | locus YNL322C, strain KRE1, active compounds read low 0.984 | [8] 0.991 | [10] 1

CN1CCN(C(c2ccccc2)c2ccc(Cl)cc2)CC1 (stereo not given)
inactive: locus YHR030C, strain SLT2, active compounds read low 0.974 | locus YHR079C, strain IRE1, active compounds read low 0.986 | locus YJL095W, strain BCK1, active compounds read low 0.974 | locus YJR066W, strain TOR1, active compounds read low 0.979 | locus YLR113W, strain HOG1, active compounds read low 0.962 | locus YNL183C, strain NPR1, active compounds read low 0.914 | locus YOR231W, strain MKK1, active compounds read low 0.981 | locus YPL256C, strain CLN2, active compounds read low 0.951
